Source: PubChem BioAssay (NCI)
This is part of a sample that, as a whole, favours compounds with a hit. Of some 79,000 tested, about 15% had one in any assay. Calls of active or inactive are those of the source. Cut-off read from the data, not from the text of the source: active = growth inhibition above about 70%; inactive = the rest.

Columns and labels:
[1] = NCI Yeast Anticancer Drug Screen. Data for the rad50 strain (AID 155);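 note: 0% = growth of vehicle-only cultures of the same strain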; conditions: S. cerevisiae rad50 strain growth inhibition; at 50.0 µM; stronger effect = higher value
Method in brief: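 A DNA repair-deficient yeast mutant serves as the test organism; compound-induced growth inhibition is calculated against vehicle-treated cells.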

[2] = NCI Yeast Anticancer Drug Screen. Data for the mec2-1 strain (AID 157); conditions: S. cerevisiae mec2-1 strain, at 50.0 µM, stronger effect = higher value
Method in brief: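 Readout is yeast growth inhibition, normalised to vehicle-treated controls, in the mec2-1 strain exposed to compound.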

[3] = NCI Yeast Anticancer Drug Screen. Data for the sgs1 mgt1 strain (AID 161);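 note: 0% = growth of cultures given vehicle only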; conditions: S. cerevisiae sgs1 mgt1 strain, at 50.0 µM, stronger effect = higher value
Method in brief: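 This yeast growth screen uses a strain with defined DNA-repair lesions; compound-treated growth is compared with vehicle-treated growth.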

[4] = NCI Yeast Anticancer Drug Screen. Data for the cln2 rad14 strain (AID 165);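 note: 0% = growth equal to vehicle treated cultures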; conditions: S. cerevisiae cln2 rad14 strain, at 50.0 µM, stronger effect = higher value
Method in brief: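 Relative to vehicle controls, growth inhibition of compound-treated cln2 rad14 yeast was recorded.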

[5] = NCI Yeast Anticancer Drug Screen. Data for the bub3 strain (AID 167); conditions: S. cerevisiae bub3 mutant strain, at 50.0 µM, stronger effect = higher value
Method in brief: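 Inhibition values come from growth of compound-treated mutant yeast normalised to vehicle-treated controls.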

[6] = NCI Yeast Anticancer Drug Screen. Data for the mlh1 rad18 strain (AID 175); conditions: S. cerevisiae mlh1 rad18 strain growth inhibition; at 50.0 µM; stronger effect = higher value
Method in brief: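 Test agents were incubated with a yeast strain of defined genotype (DNA damage repair defect). Inhibition of growth was derived by comparison with vehicle-exposed cultures.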

Measured: growth inhibition

CC(C)CNC12CN3CN(CN(C3)C1)C2
inactive: [1] -9.25% | [2] -11.2% | [3] -6% | [4] -27.9% | [5] -4.85% | [6] -23.7%

O=C(CCSCCC(=O)N/N=C/c1ccc(N(CCCl)CCCl)cc1)N/N=C\c1ccc(N(CCCl)CCCl)cc1
inactive: [1] 7% | [2] 3.85% | [3] 9.35% | [4] -6.4% | [5] -9.45% | [6] 16.6%

C[n+]1ccccc1-c1ccc[n+](CCCCC[n+]2cccc(-c3cccc[n+]3C)c2)c1
inactive: [1] 4.45% | [2] -8.6% | [3] -5.5% | [4] -22.4% | [5] -1.5% | [6] 8.15%

[O-][Cl+3]([O-])([O-])O.[O-][n+]1c2ccccc2nc2ccccc21.[Zn+2]
inactive: [1] 58.1% | [2] 36.1% | [3] 18.6% | [4] 14.8% | [5] 28.3% | [6] 41.5%

CC1(C)N=C(N)N=C(N)N1c1ccc(CCC(=O)Nc2cccc(S(=O)(=O)F)c2)c(Cl)c1
active: [2] 82.4%
inactive: [1] 57.7% | [3] 68% | [4] -3.05% | [5] -31.9% | [6] 8.05%

Oc1ccccc1C=NCCN=Cc1ccccc1O
inactive: [1] -15.2% | [2] -11.6% | [3] -1.1% | [4] -41.2% | [5] -9.2% | [6] 31.8%

Cc1ccc(SCC(CSCCO)OCn2cnc3c2NC(N)=NC32OCCO2)cc1 (stereo unspecified)
inactive: [1] 6.15% | [2] 2.3% | [3] -37.2% | [4] -7.4% | [5] -12.3% | [6] -56.9%

O=P(Oc1ccccc1)(N1CCCC1)N1CCCC1
inactive: [1] 27.9% | [2] 18.4% | [3] 11.9% | [4] 18.1% | [5] 36.5% | [6] 8.15%

Cc1ccc(O)cc1C
inactive: [1] 9.95% | [2] 14.1% | [3] 26% | [4] 26.8% | [5] 3.75% | [6] 7.95%

O=C1CN2CCC1CC2
inactive: [1] 10.3% | [2] -47% | [3] -3.25% | [4] 12.6% | [5] -23.2% | [6] 10.8%

CC1(C)N=C(N)N=C(N)N1c1ccc(CCC(=O)Nc2ccc(S(=O)(=O)F)cc2)cc1
active: [2] 87.3% | [3] 76.8%
inactive: [1] 27.6% | [4] -28.8% | [5] -0.55% | [6] 54.1%

O=[N+]([O-])c1ccc(CI)cc1
inactive: [1] 5.65% | [2] 34.2% | [3] 36.6% | [4] -3.55% | [5] 13.4% | [6] 23.3%

CCCOC(C(=O)OC1CCC2CCC1N2C)(c1ccccc1)c1ccccc1 (stereo unspecified)
inactive: [1] 5.4% | [2] -0.5% | [3] 17.8% | [4] 13.8% | [5] 28.8% | [6] 32.9%

CCCCP(=O)(CCCC)CCCC.CCCCP(=O)(CCCC)CCCC.CCCCP(=O)(CCCC)CCCC.CCCCP(=O)(CCCC)CCCC.[Mn+2].[O-][Cl+3]([O-])([O-])O
inactive: [1] 13.3% | [2] -57.7% | [3] -24.6% | [4] -17.5% | [5] -21.9% | [6] -17.9%

COc1cc(CC(N)c2ccccc2)ccc1O (stereo unspecified)
inactive: [1] -7.65% | [2] 2.45% | [3] 11.8% | [4] -20.8% | [5] 2.1% | [6] -18.8%

COc1ccc(CC(C)=O)cc1OC
inactive: [1] -10.9% | [2] 6.8% | [3] 19% | [4] 36% | [5] -24.1% | [6] -5.9%

CCOC(=O)C(CC)(CC)C(=O)OCC
inactive: [1] -18.9% | [2] -2.3% | [3] -29.6% | [4] -38% | [5] -12.4% | [6] 4%

Oc1ccc(C(c2cc3c(cc2O)OCO3)N2CCNCC2)cc1 (stereo unspecified)
inactive: [1] 21.8% | [2] 25.7% | [3] 25.9% | [4] -22.2% | [5] 18.5% | [6] 31.7%

CC(C)=NNC1=NC(C)(C)P(=O)(N2CCCC2C(=O)O)S1 (stereo unspecified)
inactive: [1] 0.8% | [2] -12.4% | [3] -0.45% | [4] -2.3% | [5] 5.25% | [6] -9.2%

CCC(C(C)C)C1NC1C(C)C1CCC2C3CC=C4CC(OC(C)=O)CCC4(C)C3CCC12C (stereo unspecified)
active: [1] 95.8% | [2] 99.2% | [3] 99.1% | [4] 98.3% | [5] 98.6% | [6] 98.7%

O=C(Cc1ccccc1)OCC1CCCO1 (stereo unspecified)
inactive: [1] 18.2% | [2] -6.6% | [3] -3.45% | [4] -25.7% | [5] -17.8% | [6] 10.5%

Cc1ccc2[nH]cc(CCN)c2c1
inactive: [1] -5.9% | [2] -53.1% | [3] -5.4% | [4] 21.8% | [5] -19.8% | [6] -27.5%

C=CCNCC(O)c1ccccc1 (stereo unspecified)
inactive: [1] 13.5% | [2] -14.2% | [3] -11.8% | [4] 6.7% | [5] 6.5% | [6] 4.6%

O=C(NCC(O)CO)c1c([N+](=O)[O-])ccc(N(CCCl)CCCl)c1[N+](=O)[O-] (stereo unspecified)
inactive: [1] -11.2% | [2] -9.85% | [3] -0.45% | [4] 1.45% | [5] -19.1% | [6] 21%

CC1CN1C1c2ccccc2CC1O (stereo unspecified)
inactive: [1] 1.2% | [2] -13.2% | [3] -11.8% | [4] -15.4% | [5] -20.3% | [6] -8.95%

CCOP(=O)(OCC)/C(C#N)=C/c1cccs1
inactive: [1] 0.5% | [2] -35.2% | [3] -15.2% | [4] -15.8% | [5] -41.8% | [6] -13.7%

CC12CCC3C(CCC4=CC(O)CCC43C=O)C1(O)CCC2c1ccc(=O)oc1 (stereo unspecified)
inactive: [1] 7.15% | [2] -35% | [3] 18.1% | [4] 15.2% | [5] -11.2% | [6] 5.05%

Cc1cc(C(C)(C)C)ccc1O
inactive: [1] 27.4% | [2] -4.1% | [3] 8.95% | [4] 4.6% | [5] 28.2% | [6] 22%

CC1=NCCc2c1[nH]c1cc(O)ccc21
inactive: [1] 6.65% | [2] -28.1% | [3] -12.6% | [4] -3.85% | [5] -15.6% | [6] 4%

CCN(CC)CCc1ccncc1
inactive: [1] 12.6% | [2] 10.1% | [3] 6.65% | [4] 30% | [5] -5.05% | [6] 9.65%

CC(=O)OC1CCC2(C)C(CC(=O)C3C2CCC2(C)C(OC(C)=O)CCC32)C1 (stereo unspecified)
inactive: [1] 7.35% | [2] 7.35% | [3] 1.5% | [4] 15.8% | [5] -4.2% | [6] 2.15%

COC(=O)C1C(C)N1P(=O)(OC)OC (stereo unspecified)
inactive: [1] 7.3% | [2] 3.65% | [3] -7.55% | [4] -44% | [5] -4.3% | [6] 6.6%

c1ccc(P2(c3ccccc3)=NSN=S=N2)cc1
inactive: [1] -4.75% | [2] -8.7% | [3] -8.65% | [4] -16.6% | [5] 1.35% | [6] -1.45%

CC(=O)c1cn(Cc2ccccc2)c2ccccc12
inactive: [1] 5.75% | [2] -14.2% | [3] -6.7% | [4] -73.5% | [5] -19.6% | [6] -2.9%

ClCCN(CCCl)c1ccc(/C=N/c2nc(-c3ccccc3)cs2)cc1
inactive: [1] 45.6% | [2] 27.9% | [3] 65.4% | [4] 47.4% | [5] -1.75% | [6] 60.9%

CN1CCN(C)C1=Nc1ccccc1/C=C/C=C1C(=O)N(C)C(=O)N(C)C1=O
inactive: [1] 2.7% | [2] 8.5% | [3] 12.8% | [4] 12.2% | [5] -1.2% | [6] 14.8%

O=C1OC(=O)C2CC3C(CC12)C1(Cl)C(Cl)=C(Cl)C3(Cl)C1(Cl)Cl (stereo unspecified)
inactive: [1] -15.5% | [2] -28.2% | [3] -13.1% | [4] -5.4% | [5] -17.4% | [6] 3%

CC1(C)N(C(=S)Nc2ccccc2)C1(C)C
inactive: [1] 6.45% | [2] 1.3% | [3] 5.25% | [4] -26.2% | [5] -5.2% | [6] 5.8%

CN(C)CCCNc1c2c(nc3ccc(Cl)cc13)CCCC2
inactive: [1] -1.2% | [2] -20.4% | [3] -31.8% | [4] 6.6% | [5] 9.15% | [6] -7.3%

[Se]=P(c1ccccc1)(N1CC1)N1CC1
inactive: [1] 33.2% | [2] 10.2% | [3] 11.8% | [4] 3.55% | [5] -1.3% | [6] 6.85%

Cc1cccc(OP(=O)(c2ccccc2)c2ccccc2)c1
inactive: [1] 15.7% | [2] 0.35% | [3] 22.6% | [4] -40.6% | [5] 3.55% | [6] -15.9%
